Measured values published in PubChem BioAssay (NCATS).
Activity calls are given as the source filed them.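 Rule for the calls: active = compounds whose dose series gives a full or clear partial fitted curve of increased nuclear translocation; inconclusive = weak partial curve or effect only at the top dose; inactive = no dose-dependent translocation response.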

molecular target: Glucocorticoid receptor (Homo sapiens) (UniProt P04150); assay: GR-GFP Redistribution (AID 450); details: U2OS GR-GFP nuclear translocation, laser cytometry, 2 h; series mostly up to 20.6 µM
Potency is the fitted concentration of half-maximal effect.

Glucocorticoid receptor (Homo sapiens), sequence (P04150 whole entry, looked up): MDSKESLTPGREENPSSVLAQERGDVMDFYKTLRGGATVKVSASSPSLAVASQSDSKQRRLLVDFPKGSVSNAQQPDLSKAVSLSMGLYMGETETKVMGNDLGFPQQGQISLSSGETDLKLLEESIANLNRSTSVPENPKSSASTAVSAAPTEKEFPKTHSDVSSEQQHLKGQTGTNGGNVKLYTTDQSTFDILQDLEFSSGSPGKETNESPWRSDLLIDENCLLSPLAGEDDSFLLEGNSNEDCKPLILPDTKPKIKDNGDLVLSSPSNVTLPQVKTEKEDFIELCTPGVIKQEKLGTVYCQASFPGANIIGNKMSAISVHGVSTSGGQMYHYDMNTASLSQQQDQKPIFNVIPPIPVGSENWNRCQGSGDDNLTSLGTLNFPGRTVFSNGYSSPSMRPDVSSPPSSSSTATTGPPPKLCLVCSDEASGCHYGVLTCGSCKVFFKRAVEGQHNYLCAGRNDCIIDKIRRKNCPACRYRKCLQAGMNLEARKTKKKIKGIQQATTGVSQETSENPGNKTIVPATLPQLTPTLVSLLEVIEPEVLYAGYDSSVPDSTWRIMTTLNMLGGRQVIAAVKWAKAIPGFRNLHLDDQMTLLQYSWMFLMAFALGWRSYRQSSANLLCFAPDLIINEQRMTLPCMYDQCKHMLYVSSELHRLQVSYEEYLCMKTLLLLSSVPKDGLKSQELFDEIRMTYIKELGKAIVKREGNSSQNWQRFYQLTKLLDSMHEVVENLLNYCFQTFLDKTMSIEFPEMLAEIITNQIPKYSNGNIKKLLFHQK

Potency, inactive:
N#C[C@@H](Cc1ccc(O)c(O)c1)C(=O)N1CCc2ccccc21 > 46 µM, Cc1c(C)c2c(c(C)c1O)CC[C@@](C)(CN1CCN(c3cc(N4CCCC4)nc(N4CCCC4)n3)CC1)O2 > 46 µM, Cc1ccc2nc(C(F)(F)F)c(C#N)c(N)c2c1 > 20.6 µM, COc1cccc(-c2nnc3sc(C4CCCCC4)nn23)c1 > 20.6 µM, O=C1CC(N(O)C2CC(=O)N(Cc3ccccc3)C2=O)C(=O)N1Cc1ccccc1 (stereo not given) > 20.6 µM, COc1cccc(C(=O)Nc2ccc(-c3nnc(-c4ccco4)o3)cc2)c1 > 20.6 µM, Cc1ccc(S(=O)(=O)N2CCN(c3nc(C(C)C)c4c(c3C#N)CC(C)(C)OC4)CC2)cc1 > 20.6 µM, Cc1oc2cc(O)cc(C)c2c(=O)c1-c1cnn(-c2ccccc2)c1 > 20.6 µM, CCOc1cccc(-c2nnc3sc(C4CCCCC4)nn23)c1 > 20.6 µM, Cn1c(NCC(O)c2ccccc2)nc2c1c(=O)n(Cc1ccc(Cl)c(Cl)c1)c(=O)n2C (stereo not given) > 20.6 µM
